Reference: PubChem BioAssay AID686971 (National Center for Advancing Translational Sciences (NCATS), 2013)
The campaign covered roughly 360,000 compounds. About 7,500 (2.1%) were called active. Another 8% or so got no clear call; they are omitted. The list comes from a sample in which actives are over-represented; it also holds similar structures and randomly drawn compounds. Unmarked numbers belong to inactive results. Calls follow the shape of the dose curve; as a rule, active = well fitted cell-killing curve with a large enough effect; inconclusive = small, poorly fitted or top-dose-only effect, or effect the other way, or another doubt; inactive = no such curve, though single readings can be large or run the other way.

assay: qHTS for induction of synthetic lethality in tumor cells producing 2HG: qHTS for the HT-1080-IDH1KD cell line; details: HT-1080 IDH1 knockdown viability, ATP luminescence, 48 h; series mostly up to 46.1 µM; activity, negative = toxicity: at the top concentration;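 as to activity, negative = toxicity: 0% = DMSO wells and -100% = cell-free medium wells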
In short: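 In this qHTS, HT-1080 cells depleted of IDH1 are exposed for 48 h at 37 °C to compound titrations. Toxicity is scored from CellTiter-Glo luminescence, with DMSO as full viability and medium alone as none.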
Potency is read from the fitted curve at half-maximal effect.

Compound	activity, negative = toxicity	Potency
CCC(C(=O)Nc1c(C)cccc1C)n1c(-c2cc(C)cs2)nc2ccccc21 (stereo unspecified)	-20.4%	–
Cc1[nH]n(C)c(=O)c1C(=O)c1c(-c2c(Cl)cccc2Cl)noc1C	–	16.4 µM (active)
Cc1c(C(=O)N2CCCc3ccccc32)sc2nc(-c3ccccc3)cn12	8.39%	–
Cn1cc([N+](=O)[O-])c(C(=O)Nc2ccc3c(c2)OCCO3)n1	–	11.2 µM (active)
COc1ccc(CNS(=O)(=O)c2cc(-c3cc(C)no3)ccc2C(C)C)cc1	–	3.66 µM (active)
COc1ccc(S(=O)(=O)N[C@@H]2C=C[C@@H](CC(=O)N3CCc4ccccc4C3)O[C@@H]2CO)cc1	18.3%	–
Cc1ccc(S(=O)(=O)N(C)C2(C)CCS(=O)(=O)C2)cc1 (stereo unspecified)	-16.1%	–
CCCCCCN1C[C@H](O)[C@@H](n2cc(C3CC3)nn2)C[C@@H]1c1ccc(Cl)cc1	6.32%	–
Cc1cc2nc(-c3ccco3)c(Cc3cccc(F)c3)n2c(C)c1Br	–	20.6 µM (active)
O=C1CCC(=O)N1CCC(=O)N(C(=O)NC1CCCCC1)C1CCCCC1	-1.14%	–
Cc1ccccc1C(=O)Nc1ccccc1NC(=O)c1ccccc1C	0.652%	–
COCc1cccc(-c2csc(C(O)c3ccc(F)cc3)n2)c1 (stereo unspecified)	-25.4%	–
N#C/C=C(/c1ccc(F)cc1)N1CCOCC1	13%	–
Cc1ccc(CCC(=O)Nc2ncc(Cc3cc(Cl)ccc3Cl)s2)o1	–	1.16 µM (active)
CC1CN(C(=O)CCC(=O)NCCCN2CCC(Cc3ccccc3)CC2)c2cc(Cl)ccc2O1 (stereo unspecified)	–	16.4 µM (active)
CC(OC(=O)c1ccc(NC(=O)CC#N)cc1)C(=O)Nc1ccc(S(=O)(=O)N2CCCC2)cc1 (stereo unspecified)	-9.1%	–
CCCCCc1c(-c2cccc(Br)c2)ncn1CCc1ccccc1OC	–	18.4 µM (active)
CCCn1c(N)c(C(=O)CSc2nnc(Cc3cccs3)n2C2CC2)c(=O)[nH]c1=O	8.77%	–
COc1cccc(-c2cnc(C(O)c3ccccc3OC)[nH]2)c1 (stereo unspecified)	21%	–
O=Nc1c(O)cc(O)c2ccccc12	4.65%	–
CC(=O)NC(c1ccccc1)c1nc(-c2ccccc2C)cs1 (stereo unspecified)	2.07%	–
CCc1noc(C)c1C(=O)NNC(=O)c1ccc(F)cc1	-1.3%	–
Cc1cccc(CN2CCN(C3CN(Cc4cn(Cc5ccccc5F)nn4)S(=O)(=O)C3)CC2)c1 (stereo unspecified)	2.12%	–
CSc1ncccc1C(=O)N1CCCC(Nc2ccc(F)c(F)c2)C1 (stereo unspecified)	-11%	–

Compound	activity, negative = toxicity	Potency
CCCNC(=O)C1(C)CCN(Cc2ccc(Cl)c(Cl)c2)C1 (stereo unspecified)	-3.21%	–
COc1ccc(C(N)c2csc(NC(=O)Nc3cccc(C(F)(F)F)c3)n2)cc1 (stereo unspecified)	–	18.4 µM (active)
O[C@@H]1C[C@H](c2ccccc2)N(Cc2cccs2)C[C@H]1n1cc(C2CC2)nn1	7.32%	–
CN(C)c1nc(=Nc2cccc(Cl)c2)ss1	-2.12%	–
C[C@H](CO)N1C[C@H](C)[C@H](CN(C)C(=O)Nc2ccc3c(c2)OCO3)Oc2ncc(Br)cc2C1=O	8.51%	–
CC(C)C1CC2=C(C(=O)OC(C)(C)O2)C(c2ccc(F)cc2)O1 (stereo unspecified)	6.13%	–
CCc1nc2c(OCc3ccccc3)cccn2c1N(C)C(=O)c1ccco1	6.84%	–
COc1ccc(C(C(=O)Nc2c(C)cccc2C)N2CCN(c3ccc(C)cc3)CC2)cc1 (stereo unspecified)	14.1%	–
COc1ccc(/C=N/NC(=O)c2ccncc2)cc1CN1CCCc2ccccc21	-7.69%	–
C[C@H](CO)N1C[C@H](C)[C@@H](CN(C)Cc2ccc3c(c2)OCO3)OCc2cnnn2CCCC1=O	21.3%	–
COc1cccc(C(=O)Nc2ccc(N3CCN(C(=O)c4ccco4)CC3)cc2)c1	–	11.6 µM (active)
COc1cc(C(=O)N2CCOC23CCN(Cc2ccccc2)CC3)cc(OC)c1OC	7.44%	–
CC1C(=O)Nc2ccccc2N1C(=O)c1c(F)cccc1F (stereo unspecified)	-5.49%	–
O=C1C=C(NS(=O)(=O)c2ccccc2)C(=O)c2ccccc21	-20.1%	–
COc1cccc(OCc2cc(C(=O)N3CCN(C(=O)c4ccco4)CC3)no2)c1	-1.71%	–
CC(=O)NC1=NN(C(C)=O)C(C)(c2ccc(Cl)s2)S1 (stereo unspecified)	–	2.31 µM (active)
CCCC(O)(CCC)C(=O)NN(C(=O)CCl)c1cccc(C)c1	–	5.17 µM (active)
CCOC(=O)[C@]12CCCC=C1N(Cc1cccc3ccccc13)C(=O)[C@H](CC(=O)NCC13CC4CC(CC(C4)C1)C3)C2	–	23.1 µM (active)
CC(C)c1cc(Cn2c3ccccc3c(=O)n2C(C)Cn2cc(C3CC3)nn2)on1 (stereo unspecified)	-8.19%	–
COc1cccc(C(=O)Nc2ccc3nc4n(c(=O)c3c2)CCCCC4)c1	-9.88%	–
Cc1ccc(-c2ccc(C3=CC(=O)CC(C)(C)C3=O)cc2)cc1	14.6%	–
Cc1ccc(C(=O)NC(C)C(c2cccs2)N2CCOCC2)cc1C (stereo unspecified)	-21.6%	–
CC(C)(C)Cc1c(C2CCCCC2)nc2ccc(Br)cn12	-20.5%	–
O=C(O)c1ccccc1Cc1ccc(F)c2ccccc12	4.06%	–

Compound	activity, negative = toxicity	Potency
CC1=C(C(=O)N(C(C)C)C(C)C)CC(CC(=O)NCC2CCCCC2)C(=O)N1Cc1ccccc1 (stereo unspecified)	-0.475%	–
COc1ccc2oc(=O)cc(-c3cc4ccccc4o3)c2c1	-3.77%	–
COCCNc1ncnc2c1ncn2[C@H]1CN(Cc2ccc(OC)cc2)C[C@@H](CO)O1	11.1%	–
C[C@@H]1CN([C@H](C)CO)S(=O)(=O)c2ccc(C#CC3CCCCC3)cc2O[C@H]1CN(C)C(=O)Cc1ccncc1	-20.4%	–
CC1(C(=O)NS(=O)(=O)c2cccc(F)c2)CCN1C(=O)Cc1cc(F)ccc1F (stereo unspecified)	3.61%	–
COc1ccc(-c2nc3ccccc3c(=O)n2CCc2ccc(O)cc2)cc1	-2.66%	–
CSc1ncnc2c1ncn2CCCNCc1ccco1	9.18%	–
CC1=C(C(=O)N2CCOCC2)CC(CC(=O)NCC2CCCCC2)C(=O)N1Cc1ccc(F)cc1 (stereo unspecified)	-8.15%	–
O=C(NC1CCN(Cc2ccccc2)CC1)c1cc(Br)c(Br)[nH]1	-5.71%	–
Cc1cccc(-c2nc(Nc3ccc(O)cc3)c3ccccc3n2)c1	–	11.6 µM (active)
CCOc1ccc(NC(=O)CSc2nnc3c(n2)[nH]c2ccc(S(=O)(=O)N4CCOCC4)cc23)cc1	23.2%	–
O=C(C[C@H]1C[C@H]2c3cc(NS(=O)(=O)c4ccc(F)cc4)ccc3O[C@H]2[C@H](CO)O1)NCc1cc(F)ccc1F	1.04%	–
CCCS(=O)(=O)NC(=O)C1(C)CCCN(C(=O)c2ccnc(Cl)c2)C1 (stereo unspecified)	0.0267%	–
CCCSc1nc(NCc2ccco2)c2c3c(sc2n1)COC(C)(CC)C3 (stereo unspecified)	–	inactive
CCN(CC)CCN(C)C(c1ccnc2ccccc12)c1nnnn1-c1ccc2c(c1)OCCO2 (stereo unspecified)	-2.65%	–
O=C(COC(=O)Cc1ccc(Cl)cc1Cl)NCc1ccco1	-4.62%	–
C[C@H]1CN([C@@H](C)CO)C(=O)CCCn2cc(nn2)CO[C@@H]1CN(C)S(=O)(=O)c1cccs1	13.1%	–
Cc1cn([C@H]2C[C@H](O)[C@@H](CNC(=O)[C@H](N)Cc3cccnc3)O2)c(=O)[nH]c1=O	3.58%	–
COc1ccccc1NC(=O)[C@H](COCc1ccccc1)NC(=O)OC(C)(C)C	-8.92%	–
O=C(O)CCn1cc(/C=C/C(=O)c2ccc(Cl)cc2)c(-c2cccc(Br)c2)n1	–	23.1 µM (active)
Cc1noc(C)c1-c1ccc(C(=O)NCc2ccncc2)c2occc12	-15.1%	–
CC(C)C[C@@H]1COc2cc(N3CCC[C@@H]3CO)ccc2S(=O)(=O)N1	1.26%	–
CC(C)/C=N/NC(=O)c1cc(Br)ccc1O	4.46%	–
COc1ccc(C)cc1S(=O)(=O)N1CCN(S(=O)(=O)c2cc(C(=O)O)ccc2C)CC1	9.87%	–

Compound	activity, negative = toxicity	Potency
CCN(CC)CCCC(C)n1c2nc(=O)[nH]c(=O)c-2nc2cc(Cl)ccc21 (stereo unspecified)	–	16.4 µM (active)
CCCOc1ccc(F)cc1-c1cc(C(=O)NCc2ccc(F)cc2)[nH]n1	-15.1%	–
O=C(COc1ccc(S(=O)(=O)Nc2cccc(C(F)(F)F)c2)cc1)N1CCOCC1	-12.4%	–
CC(=O)NC(Cc1c[nH]c2ccccc12)C(=O)O (stereo unspecified)	7.98%	–
CN(c1ccccc1)S(=O)(=O)c1ccc(Cl)c(C(=O)NCCc2c[nH]c3ccccc23)c1	-8.58%	–
C/C(=N\NC(=O)c1ccoc1C)c1ccccc1O	–	13 µM (active)
Cc1cc(Cl)ccc1-c1nc(NCCN(C)C)nc2ccsc12	–	23.1 µM (active)
Nc1nc(CSc2nnnn2-c2ccccc2)nc(Nc2ccccc2)n1	-11%	–
CC1CCCN(S(=O)(=O)c2ccc(C(=O)Nc3nnc(-c4ccncc4)o3)cc2)C1 (stereo unspecified)	-27.2%	–
CCc1nc(C)cn1S(=O)(=O)c1cc(OC)c(C)cc1C	-17.7%	–
COc1ccc(S(=O)(=O)N2CCC(C(=O)NCCC(=O)Nc3ccccc3OC)CC2)cc1	1.9%	–
Cc1cc(C)nc(SCC(=O)N(C)C)n1	25.2%	–
O=S1(=O)C[C@@H](N2CCN(CCO)CC2)[C@H](COCc2ccccc2)N1	-5.58%	–
CCn1cc(CN2CCC(C(=O)Nc3cccc(-c4cccc(Cl)c4)c3)CC2)c(C)n1	–	20.6 µM (active)
Cc1cccc(C)c1-n1nnnc1C(CCc1ccccc1)N1CCN(C/C=C/c2ccccc2)CC1 (stereo unspecified)	18.2%	–
CCc1ccc2c(c1)NC(=O)C2(C)Cc1ccc(OC(F)(F)F)cc1 (stereo unspecified)	–	23.1 µM (active)
COc1ccc(NC(=O)CCCNC(=O)Cn2cnc3sc4c(c3c2=O)CCCC4)cc1OC	11.8%	–
O=C(COC(=O)c1cncc(Br)c1)Nc1ccc(S(=O)(=O)N2CCOCC2)cc1	-1.98%	–
COc1ccc(C2CC(c3ccccc3)=NN2C(=O)COC(=O)COc2ccccc2)cc1 (stereo unspecified)	-0.202%	–
CC[C@H]1CN2CCc3cc(OC)c(OC)cc3[C@@H]2C[C@@H]1C[C@H]1NCCc2cc(OC)c(OC)cc21	–	0.13 µM (active)
COc1ccc(-c2c(C#Cc3ccccc3)c3ccccc3n2C)cc1	10.4%	–
COc1ccc(CNC(=O)CCN2C(=O)c3ccccc3C2=O)cc1	17.2%	–
CCOc1ccc(NC(=O)c2cc(C)nc3ccccc23)cc1	15.6%	–
CCCNC(=O)c1cc(C2CCCCN2C(=O)OC)on1 (stereo unspecified)	19.5%	–
